Assay outcomes: PubChem BioAssay, National Center for Advancing Translational Sciences (NCATS)
The list is not random: actives were taken first. Their share in the collection is about 6.7%.
PINK1 modulator – modulators of PINK1 expression; AID 624263; actives 0.2% (n = 410,000); PINK1 immunofluorescence, high-content cytometry, 24 h; Potency, µM (titrated, usually from 76.6 µM), for inactives: top-dose activation (PINK1 increase), actives largely listed as activators; active = well fitted activation curve with a large enough effect; inconclusive = small, poorly fitted or top-dose-only effect; cell line not stated here; also: % of control where 0% means no effect; nearly all actives have a fitted effect of over 65% in size
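PINK1 protein level read as immunofluorescence by microplate cytometer in a fixed, stained stable cell line after 24 h exposure to five compound concentrations, with CCCP as control.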
SW480 rereplic – DNA re-replication induction in SW480 cells; SW480 DNA re-replication, Hoechst DNA content imaging, 48 h; Potency, µM (series often up to 46.1 µM), inactives show at the top dose re-replication activation, usual class: activators; actives 1.8% (n = 340,000); AID 624297; also: % of control where 0% means no effect; nearly all actives have a fitted effect of over 55% in size
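Per well, 250 cells were exposed to pinned compound for 48 hr. Nuclear DNA was visualised with Hoechst (40 min, 37 C) and total object intensity recorded by fluorescence scanning.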
KB-3-1 cytotox – kills parental KB-3-1 adenocarcinoma cells; KB-3-1 viability, CellTiter-Glo ATP luminescence, 72 h; Potency, µM (titrated, usually from 46.1 µM), actives largely listed as cytotoxic; actives 1.4% (n = 400,000); AID 1347075; also: % is scaled to controls: 0 for no effect and ±100 for the full control effect; nearly all actives have a fitted effect of over 60% in size
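72 h, 37 °C compound treatment of KB-3-1 parental cells; CellTiter-Glo added, 10 min, luminescence read. Data corrected against DMSO-only plates and normalized before curve fitting.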
KB-V1 cytotox – kills drug-selected multidrug resistant KB-V1 cells; actives 3.4% (n = 400,000); KB-V1 MDR cells viability, CellTiter-Glo, 72 h; Potency, µM (top dose mostly 46.1 µM), most hits filed as cytotoxic; also: % is scaled to controls: 0 for no effect and ±100 for the full control effect; nearly all actives have a fitted effect of over 60% in size
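Readout: CellTiter-Glo luminescence, 10 min after addition. Cells: KB-V1 MDR subline, 72 h at 37 degrees C with compound. Analysis: corrected, normalized data fitted to concentration-effect curves.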
MCF10A rerep – inducers of DNA re-replication in MCF 10A breast cells; actives 2.9% (n = 350,000); Potency, µM (series often up to 46.1 µM), for the others: top-dose activity, positive = re-replication, actives largely listed as activators; MCF 10A DNA re-replication, Hoechst nuclear intensity, 48 h; also: % of control where 0% means no effect; nearly all actives have a fitted effect of over 50% in size
Active calls of the source: *; i = inactive; u = inconclusive; x = no result shown; [ ] = another dose, or the depositor's remark. Unless noted, calls follow the shape of the dose curve; as a rule, active = well fitted curve in the direction sought with a large enough effect; inconclusive = small, poorly fitted or top-dose-only effect, or another doubt; inactive = no such curve, though single readings can be large; an effect the other way counts as inactive or inconclusive. Potency is read from the fitted curve at half-maximal effect.

SMILES | PINK1 modulator | SW480 rereplic | KB-3-1 cytotox | KB-V1 cytotox | MCF10A rerep
Cc1cc(C)c2cc(C#N)c(N3CCCN(C(=S)NCCCN(C)C)CC3)nc2c1 | -1.9% | u | u | u | 7.31µM*
CC(=O)N1CCc2c(sc3c2c(=O)n(CCc2ccccc2)c(=O)n3Cc2ccc(Cl)cc2)C1 | 2.4% | x | 20.6µM* | u | x
S=C1SCN(Cc2ccco2)CN1Cc1ccco1 | -0.2% | 13µM* | i | i | u
CCOCCCn1c(SCC(=O)Nc2ccccc2)nc2ccccc2c1=O | 1.9% | -5.7% | i | i | -3.8%
Cc1ccc2nc(Cl)c(/C=N/NC(=O)c3ccccc3O)cc2c1 | u | -61.2% | i | i | u
CCOc1ccc2nc(NC(=O)CN3CCC(n4nnc5cc(F)ccc54)CC3)sc2c1 | -0.7% | -4.2% | u | 20.6µM* | u
COc1cc2nc(N3CCOCC3)nc(NC(C)C)c2cc1OC | 0.3% | x | x | x | x
COc1ccc(-c2nc3cnc(OC)nc3n(C)c2=O)cc1 | -0.2% | x | x | x | x
COC(=O)c1ccc2nc(-c3cccc(Br)c3)c(CC3CCCCC3)n2c1 | 0.0% | x | u | 13µM* | x
COc1ccc(CCNc2ncnc3c2oc2ccccc23)cc1OC | x | -4.4% | 9.2µM* | 2.59µM* | 5.0%
N#Cc1cccc(NC(=O)c2cc(C3CCCCN3C(=O)CCCc3ccccc3)on2)c1 (configuration not stated) | 2.1% | x | i | i | x
CC(C)(CN1CCCCC1)NS(=O)(=O)c1ccc(Cl)cc1 | 2.7% | 3.2% | i | i | 11.3%
Cc1cc(N2CCN(C)CC2)ccc1NC(=O)c1ccc(-c2ccc(Cl)cc2)o1 | -1.7% | 6.3% | i | i | 1.16µM*
C=CCn1c(CNC(=O)c2cccs2)nnc1SCC(=O)c1ccc(Br)cc1 | -17.1%[38.3 µM] | -7.2% | i | 14.6µM* | 1.6%
COc1cc(C(=O)n2nc(C)c(Sc3ccc(Cl)cc3)c2C)cc(OC)c1OC | 2.1% | x | x | x | x
Cc1ccc2c(Sc3ccc(Cl)cc3)c(C(=O)NCCC(C)C)[nH]c2c1 | 0.8% | x | i | i | x
O=C(CSc1nnc(NC(=O)C2CC2)s1)Nc1ccccc1Cl | 3.1% | 5.8% | i | i | 5.8%
Cc1cc(-c2cc(-c3ccc(Cl)cc3)nc(N)c2C#N)co1 | 8.0% | 7.31µM* | i | i | 2.59µM*
O=C(O)C1CCN(c2nc(-c3ccccc3)c3cc(Br)ccc3n2)CC1 | -1.8% | 0.5% | i | i | 23.1µM*
COc1cc(C(=O)OCC(=O)Nc2ccc(SC(F)F)cc2)cc(OC)c1OC | 2.3% | -18.9% | i | 14.6µM* | -0.1%
COc1ccc(OC)c(NC(=O)CSc2nc3n[nH]c(C)c3c(=N)n2-c2cccc(Cl)c2C)c1 | 0.6% | 6.5% | u | u | 26.8%
Cc1ccc(Oc2ccccc2NC(=O)CSCC(=O)Nc2cc(C)on2)cc1 | -0.5% | -4.7% | u | 4.61µM* | u
COc1ccc(-c2c(C#N)c(N)nc3c2CCc2ccccc2-3)cc1OC | -0.6% | u | 5.8µM* | 5.17µM* | 1.64µM*
Clc1ccc(CSc2nnc(-c3ccccn3)n2Cc2cccs2)cc1Cl | 18.8% | x | i | u | x
CC1CC(=Cc2ccc([N+](=O)[O-])cc2)C(=O)O1 (configuration not stated) | -0.2% | 1.1% | i | i | -0.2%
SMILES | PINK1 modulator | SW480 rereplic | KB-3-1 cytotox | KB-V1 cytotox | MCF10A rerep
C=CCNC(=O)CSc1nc2sc3c(c2c(=O)n1CCC)CCC3 | 2.1% | -0.1% | i | i | 1.2%
O=C(CCCN1C(=O)/C(=C/c2cccc(Br)c2)SC1=S)Nc1cccnc1 | -2.5% | 18.4µM* | u | i | 18.4µM*
CCOCCCn1c(=NC(=O)c2ccco2)c(C(=O)OCC)cc2c(=O)n3cccc(C)c3nc21 | 4.4% | 1.64µM* | i | u | u
O=C(N/N=C/c1c[nH]c2ccccc12)c1cccc([N+](=O)[O-])c1 | 0.1% | x | i | i | 1.7%
Cc1cccnc1NC(=O)CSc1ncnc2sc(C)c(C)c12 | -2.4% | -5.0% | i | 14.6µM* | 10.0%
Cc1ccc(CNC(=O)CSc2nc3ccsc3c(=O)n2Cc2ccc(C(=O)O)cc2)cc1 | -0.3% | -22.7% | i | u | 0.651µM*
COc1ccc2cc3cc(C(=O)NCCc4ccccc4)sc3nc2c1Cl | 11.8% | x | i | i | x
COCCn1c(=N)c(C(=O)NCCc2ccc(OC)cc2)cc2c(=O)n3cccc(C)c3nc21 | 0.7% | u | i | i | u
